Hit rate of the full screen: of about 5,500 compounds, about 2,000 (36%) were called active. Another 18% or so got no clear call; they are omitted. Rule as the data show it: active = normalized growth mostly below about 0.91 (no sharp cut-off); inconclusive = no clear call, values can overlap the other calls; inactive = mostly above about 0.92. This is one part of the list.
Assay: chemical genetic growth profiling, strain panel (AID 1159580);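 also: tested at 20 µM; growth read once vehicle control cultures reached saturation at 30 °C; 1 = growth at the plate median or of vehicle wells; lower values mean less growth of the strain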
Conditions: growth OD

Measured: normalized growth

C=C/C(C)=C\CC1C(C)(O)CCC2C(C)(C)CCCC21C (stereo unspecified)
active: S. cerevisiae deletion strains, locus YAL013W, strain DEP1, stronger effect = lower value 0.143 | S. cerevisiae deletion strains, locus YBR021W, strain FUR4, stronger effect = lower value 0.64 | S. cerevisiae deletion strains, locus YBR229C, strain ROT2, stronger effect = lower value 0.316 | S. cerevisiae deletion strains, locus YCL029C, strain bik1, stronger effect = lower value 0.612 | S. cerevisiae deletion strains, locus YDL035C, strain GPR1, stronger effect = lower value 0.139 | S. cerevisiae deletion strains, locus YDL074C, strain BRE1, stronger effect = lower value 0.172 | S. cerevisiae deletion strains, locus YDL101C, strain DUN1, stronger effect = lower value 0.0723 | S. cerevisiae deletion strains, locus YDL134C, strain PPH21, stronger effect = lower value 0.0532 | S. cerevisiae deletion strains, locus YDL185W, strain tfp1, stronger effect = lower value 0.842 | S. cerevisiae deletion strains, locus YDL192W, strain arf1, stronger effect = lower value 0.0743 | S. cerevisiae deletion strains, locus YDR101C, strain arx1, stronger effect = lower value 0.429 | S. cerevisiae deletion strains, locus YDR150W, strain NUM1, stronger effect = lower value 0.289 | S. cerevisiae deletion strains, locus YDR162C, strain NBP2, stronger effect = lower value 0.0609 | S. cerevisiae deletion strains, locus YDR318W, strain mcm21, stronger effect = lower value 0.074 | S. cerevisiae deletion strains, locus YDR388W, stronger effect = lower value 0.121 | S. cerevisiae deletion strains, locus YDR502C, strain sam2, stronger effect = lower value 0.155 | S. cerevisiae deletion strains, locus YEL061C, strain CIN8, stronger effect = lower value 0.154 | S. cerevisiae deletion strains, locus YER110C, stronger effect = lower value 0.118 | S. cerevisiae deletion strains, locus YER155C, strain BEM2, stronger effect = lower value 0.237 | S. cerevisiae deletion strains, locus YER167W, strain BCK2, stronger effect = lower value 0.0638 | S. cerevisiae deletion strains, locus YGL078C, strain dbp3, stronger effect = lower value 0.626 | S. cerevisiae deletion strains, locus YGL086W, strain mad1, stronger effect = lower value 0.105 | S. cerevisiae deletion strains, locus YGL248W, strain PDE1, stronger effect = lower value 0.0559 | S. cerevisiae deletion strains, locus YGR078C, strain PAC10, stronger effect = lower value 0.0661 | S. cerevisiae deletion strains, locus YGR135W, strain pre9, stronger effect = lower value 0.115 | S. cerevisiae deletion strains, locus YGR229C, strain SMI1, stronger effect = lower value 0.0733 | S. cerevisiae deletion strains, locus YGR252W, strain gcn5, stronger effect = lower value 0.255 | S. cerevisiae deletion strains, locus YHR030C, strain SLT2, stronger effect = lower value 0.056 | S. cerevisiae deletion strains, locus YHR079C, strain IRE1 (second series), stronger effect = lower value 0.504 | S. cerevisiae deletion strains, locus YHR094C, strain hxt1, stronger effect = lower value 0.099 | S. cerevisiae deletion strains, locus YHR129C, strain ARP1, stronger effect = lower value 0.159 | S. cerevisiae deletion strains, locus YHR200W, strain rpn10, stronger effect = lower value 0.247 | S. cerevisiae deletion strains, locus YIL066C, strain RNR3, stronger effect = lower value 0.0635 | S. cerevisiae deletion strains, locus YIL073C, strain SPO22, stronger effect = lower value 0.12 | S. cerevisiae deletion strains, locus YIL125W, strain kgd1, stronger effect = lower value 0.128 | S. cerevisiae deletion strains, locus YIR030C, strain dcg1, stronger effect = lower value 0.136 | S. cerevisiae deletion strains, locus YJL095W, strain BCK1, stronger effect = lower value 0.0688 | S. cerevisiae deletion strains, locus YJL134W, strain LCB3, stronger effect = lower value 0.057 | S. cerevisiae deletion strains, locus YJL168C, strain set2, stronger effect = lower value 0.203 | S. cerevisiae deletion strains, locus YJL187C, strain SWE1 (second series), stronger effect = lower value 0.39 | S. cerevisiae deletion strains, locus YJR043C, strain POL32, stronger effect = lower value 0.258 | S. cerevisiae deletion strains, locus YJR075W, strain HOC1, stronger effect = lower value 0.1 | S. cerevisiae deletion strains, locus YKL009W, strain mrt4, stronger effect = lower value 0.833 | S. cerevisiae deletion strains, locus YKL085W, strain MDH1 (second series), stronger effect = lower value 0.0898 | S. cerevisiae deletion strains, locus YKL085W, strain MDH1, stronger effect = lower value 0.0898 | S. cerevisiae deletion strains, locus YKL190W, strain CNB1, stronger effect = lower value 0.0889 | S. cerevisiae deletion strains, locus YKR001C, strain vps1, stronger effect = lower value 0.0677 | S. cerevisiae deletion strains, locus YLR039C, strain RIC1, stronger effect = lower value 0.111 | S. cerevisiae deletion strains, locus YLR058C, strain SHM2, stronger effect = lower value 0.0878 | S. cerevisiae deletion strains, locus YLR102C, strain apc9, stronger effect = lower value 0.186 | S. cerevisiae deletion strains, locus YLR262C, strain YPT6, stronger effect = lower value 0.121 | S. cerevisiae deletion strains, locus YLR268W, strain sec22, stronger effect = lower value 0.0849 | S. cerevisiae deletion strains, locus YLR330W, strain CHS5, stronger effect = lower value 0.057 | S. cerevisiae deletion strains, locus YLR342W, strain FKS1 (second series), stronger effect = lower value 0.0927 | S. cerevisiae deletion strains, locus YLR371W, strain rom2, stronger effect = lower value 0.0695 | S. cerevisiae deletion strains, locus YLR418C, strain cdc73, stronger effect = lower value 0.107 | S. cerevisiae deletion strains, locus YML016C, strain PPZ1, stronger effect = lower value 0.0581 | S. cerevisiae deletion strains, locus YML032C, strain rad52, stronger effect = lower value 0.621 | S. cerevisiae deletion strains, locus YML124C, strain tub3, stronger effect = lower value 0.184 | S. cerevisiae deletion strains, locus YMR078C, strain ctf18, stronger effect = lower value 0.0993 | S. cerevisiae deletion strains, locus YMR223W, strain ubp8, stronger effect = lower value 0.0709 | S. cerevisiae deletion strains, locus YMR263W, strain SAP30, stronger effect = lower value 0.153 | S. cerevisiae deletion strains, locus YMR307W, strain GAS1, stronger effect = lower value 0.127 | S. cerevisiae deletion strains, locus YNL067W, strain RPL9B, stronger effect = lower value 0.421 | S. cerevisiae deletion strains, locus YNL128W, strain TEP1, stronger effect = lower value 0.0735 | S. cerevisiae deletion strains, locus YNL153C, strain GIM3, stronger effect = lower value 0.215 | S. cerevisiae deletion strains, locus YNL233W, strain BNI4, stronger effect = lower value 0.0602 | S. cerevisiae deletion strains, locus YNL250W, strain rad50, stronger effect = lower value 0.894 | S. cerevisiae deletion strains, locus YNL271C, strain bni1, stronger effect = lower value 0.336 | S. cerevisiae deletion strains, locus YNL298W, strain CLA4, stronger effect = lower value 0.611 | S. cerevisiae deletion strains, locus YNL307C, strain MCK1, stronger effect = lower value 0.072 | S. cerevisiae deletion strains, locus YNL322C, strain KRE1, stronger effect = lower value 0.169 | S. cerevisiae deletion strains, locus YNR052C, strain pop2, stronger effect = lower value 0.527 | S. cerevisiae deletion strains, locus YOL006C, strain TOP1, stronger effect = lower value 0.128 | S. cerevisiae deletion strains, locus YOL147C, strain pex11, stronger effect = lower value 0.152 | S. cerevisiae deletion strains, locus YOR061W, strain CKA2, stronger effect = lower value 0.05 | S. cerevisiae deletion strains, locus YOR069W, strain VPS5, stronger effect = lower value 0.078 | S. cerevisiae deletion strains, locus YOR136W, strain idh2, stronger effect = lower value 0.101 | S. cerevisiae deletion strains, locus YOR144C, strain elg1, stronger effect = lower value 0.423 | S. cerevisiae deletion strains, locus YOR184W, strain ser1, stronger effect = lower value 0.0788 | S. cerevisiae deletion strains, locus YOR316C, strain cot1, stronger effect = lower value 0.113 | S. cerevisiae deletion strains, locus YPL055C, strain LGE1, stronger effect = lower value 0.201 | S. cerevisiae deletion strains, locus YPL241C, strain CIN2, stronger effect = lower value 0.358 | S. cerevisiae deletion strains, locus YPR119W, strain clb2, stronger effect = lower value 0.079 | S. cerevisiae deletion strains, locus YPR163C, strain tif3, stronger effect = lower value 0.0854 | S. cerevisiae deletion strains, locus YPR167C, strain met16, stronger effect = lower value 0.067 | S. cerevisiae deletion strains, strain wtn01, stronger effect = lower value 0.0803 | S. cerevisiae strains, strain wild type, stronger effect = lower value 0.125
inactive: S. cerevisiae deletion strains, locus YKL068W, stronger effect = lower value 0.963 | S. cerevisiae deletion strains, locus YOL012C, strain htz1 0.258 | S. cerevisiae deletion strains, locus YPR141C, strain kar3, stronger effect = lower value 0.958
